PubChem BioAssay AID2417 (National Center for Advancing Translational Sciences (NCATS), 2010)
Hit rate of the full screen: of about 140,000 compounds, about 4,300 (3.1%) were called active. About 21% were inconclusive and are not listed.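 The calls were made as follows: active = readout at or below -70, meaning at least 70% loss of cells showing the perinucleolar compartment, a nuclear body marking cancer cells; inconclusive = readout between -30 and a set limit; inactive = the rest.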 Many of the other results were omitted from the sample, so actives are more common in it than they were.

assay: High Content Assay for Compounds that inhibit the Assembly of the Perinucleolar Compartment; settings: PC3M PTB-GFP, PNC prevalence imaging, 16 h; at 10 µM; stronger effect = lower value;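 also: plate controls were DMSO wells for no effect and camptothecin positive control wells for full effect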
Method in brief: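 Read-out is percentage of cells bearing a perinucleolar compartment, from automated 20x imaging of fixed, Hoechst-stained PC3M PTB-GFP cells. Cells were seeded 4 h, then exposed 16 h to compound (23 nl of library stock) in duplicate plates.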

Activity change (PNC), negative = inhibition, inactive:
CCOc1ccc(NCCC(=O)c2ccc3c(c2)OCO3)cc1 23%
Cc1nn(Cc2ccccc2Cl)c(C)c1NC(=O)Cn1nc([N+](=O)[O-])c(Cl)c1C 29.3%
O=C(Nc1ccc2c(c1)OCCO2)c1ccncc1 -27.2%
Cc1c(C2=CCN(S(=O)(=O)c3ccc(Cl)cc3)CC2)c2ccccc2n1C 30.7%
Cc1cc(C)cc(NC(=S)NCCCN2CCOCC2)c1 26.5%
Cc1ccccc1CN(c1ccc(C(=O)NCC2CCCO2)cc1)S(C)(=O)=O (stereo unspecified) -1.65%
Cc1ccc(-n2nc3cc(C)c(NC(=O)c4cccnc4)cc3n2)cc1 22.4%
COc1ccc(-c2noc(-c3cccc(OC)c3OC)n2)cc1OC 7.54%
CCCCOC(=O)Cn1c(=N)n(CCN(CC)CC)c2ccccc21 33.2%
COc1ccc(/C(N)=N/OC(=O)Cc2ccccc2)cc1 17.5%
COc1cc(/C=C/C(=O)N2c3ccccc3Sc3ccc(C(F)(F)F)cc32)cc(OC)c1OC -24.5%
CCc1ccc(NC2Nc3cc(C)nn3S2)cc1 (stereo unspecified) 66.7%
Cc1ccc(C)c2[nH]c(=O)c(CCNC(=O)c3cccs3)cc12 36.1%
CCCNC(=O)c1ccccc1NC(=O)CSCc1ccc(OC)cc1 -26.5%
O=C(CCc1ccccc1)Nc1nn[nH]n1 50.3%
O=C(CN1CCN(c2ccc(F)cc2)CC1)Nc1cccc(C(F)(F)F)c1 -19.9%
O=C(CSc1nc(-c2ccccc2)cs1)Nc1cccc([N+](=O)[O-])c1 126%
CCCc1nc2c([nH]1)C(c1cccnc1)C(C#N)=C(N)O2 (stereo unspecified) 7.34%
COc1cccc(-n2c(SCC(=O)c3c[nH]c4ccccc34)nc3ccccc3c2=O)c1 -15.1%
O=C(Oc1ccccc1Cl)c1ccc(N2CCOCC2)c([N+](=O)[O-])c1 20.3%
CCNC(=O)NC(=O)C(C)OC(=O)C1CCN(S(=O)(=O)c2ccccc2F)CC1 (stereo unspecified) -28.8%
O=C(C/C(=N\NC(=O)c1ccccc1Br)C(F)(F)F)c1cccs1 -25.7%
C[C@@H](O)c1nc2ccccc2n1N -14.7%
CCS(=O)(=O)Nc1ccc(C2=NN(S(=O)(=O)c3ccc(F)cc3)C(c3ccco3)C2)cc1 (stereo unspecified) 13.9%
Cc1ccc(OCC(=O)N/N=C\c2ccco2)c(C)c1 54.4%
COCC(=O)Nc1nnc(COc2ccccc2)s1 5.3%
CCc1ccc(Oc2coc3cc(OC(=O)c4cc5ccccc5oc4=O)ccc3c2=O)cc1 2.64%
O=C(CSc1ccccn1)Nc1nc2c(ccc3ccccc32)s1 41.9%
Cc1cc(C(=O)NNC(=S)NC(C)c2ccccc2)cs1 (stereo unspecified) 1.77%
COc1ccc(C(=O)ON=C2c3ccccc3-c3ccccc32)cc1OC 2.98%
COC(=O)c1ccc(NCC(=O)c2ccccc2)cc1 -26.4%
COC(=O)NNC(=O)C1CCC(C)CC1 (stereo unspecified) 21.6%
Cc1ccc(N=C2NC(=O)c3cccc([N+](=O)[O-])c32)cc1 43.8%
Cc1ccc(NC(=O)CSCC(=O)NC2CCCCC2)cc1 13.8%
CC(C)OCCCNC(=O)c1cc(Sc2ccc(F)cc2)nc2ccccc12 -1.71%
CCN(CC)S(=O)(=O)c1ccc2[nH]cc(C(=O)NCCc3ccccc3)c(=O)c2c1 -4.74%
Cc1cc(NC(=O)COC(=O)COc2ccc(Cl)cc2C)c([N+](=O)[O-])cc1C -20.6%
CC1CCN(C(=O)c2ccc(S(=O)(=O)Cc3cc(F)ccc3F)c([N+](=O)[O-])c2)CC1 25.9%
Cc1cc(C)nc(N(C#N)CC(=O)Nc2ccccc2)n1 -18.1%
Cn1nnnc1SCC(=O)N1CCN(Cc2ccccc2)CC1 29.1%
COc1ccc(NC(=O)c2nc(-n3nc(C)cc3C)ccc2Cl)cc1Cl -28.2%
CCOC(=O)N1CCN(C(=O)C2CCN(Cc3ccc(OC)cc3OC)CC2)CC1 33.2%
CCCn1nc(NS(=O)(=O)c2ccccc2)c2cc3cc(C)ccc3nc21 9.97%
COc1ccc(-c2cc(C(=O)NCc3ccco3)no2)cc1OC -7.14%
Cn1c(=O)cc(OCCCC(=O)N2CCN(Cc3ccc4c(c3)OCO4)CC2)c2ccccc21 19.5%
O=S(=O)(c1ccc(F)cc1)N1CCN(C(=S)NCc2ccco2)CC1 8.43%
C=CCn1c(SCC(=O)/C(C#N)=C(\C)N)nc2sc(C)c(C)c2c1=O -7.62%
Cc1cc(C)cc(NC(=O)N2CCC(NC(=O)c3ccc(F)cc3)CC2)c1 -20.1%
Cn1cc(C(=O)NCc2ccccc2F)cn1 -25.6%
Cc1cc2oc(C(=O)Nc3c(C)n(C)n(-c4ccccc4)c3=O)c(C)c2cc1Cl 2.22%
CC(=O)NNC1=Nc2ccccc2N(C)C(C)C1 (stereo unspecified) 41.2%
COc1ccc(C(CC(=O)c2ccccc2)S(=O)(=O)c2ccccc2)cc1 (stereo unspecified) 10.3%
O=C(Nc1ccccc1Cc1ccccc1)c1ccc2c(c1)SC1=NS(=O)(=O)CCN12 18.7%

Activity change (PNC), negative = inhibition, active:
CCOC(=O)c1sc(NC(=O)COc2ncnc3ccccc23)c(C(=O)OCC)c1C -95.9%
Cc1cc(Cl)c(S(=O)(=O)Nc2ccc3c(c2)OCCO3)cc1OCC(N)=O -121%
CCCCOC(=O)c1[nH]c(C)c(C(=O)OC)c1C -88.2%
O=C(c1ccc(-n2cnnn2)cc1)N1CCN(C(c2ccccc2)c2ccccc2)CC1 -100%
Cc1cnc(NC(=O)CSc2nnc(-c3ccc(Cl)cc3Cl)n2N)s1 -100%
COc1ccc(C(=O)COC(=O)c2ccc3ccccc3n2)cc1 -89.8%
COC(=O)c1ccc(CSc2ccccc2C)o1 -112%
O=C(Nc1ccccc1Cl)O/N=C(/c1ccccc1)c1ccccn1 -96.2%
N#Cc1cccc(NC(=O)COC(=O)c2ccccc2C(=O)c2ccc(Cl)c([N+](=O)[O-])c2)c1 -102%
Cc1nc2ccccc2c(=O)n1CCCn1ccnc1 -81.9%
COc1cc(NC(=O)Nc2ccc(C)cc2)cc([N+](=O)[O-])c1 -87.1%
CCCCC(C(=O)OCC(=O)c1ccc(OC)cc1)N1C(=O)c2ccccc2C1=O (stereo unspecified) -100%
Cc1onc(-c2ccccc2)c1C(=O)N1CCOCC1 -109%
